Data: ChEMBL document CHEMBL2218924, “A broad activity screen in support of a chemogenomic map for kinase signalling research and drug discovery” (Biochem J, 2013)

How the values were obtained:
[1] = biological target: T1, Dual specificity mitogen-activated protein kinase kinase 7 (Homo sapiens) (UniProt O14733); conditions: at 1 µM
T1 sequence (whole entry): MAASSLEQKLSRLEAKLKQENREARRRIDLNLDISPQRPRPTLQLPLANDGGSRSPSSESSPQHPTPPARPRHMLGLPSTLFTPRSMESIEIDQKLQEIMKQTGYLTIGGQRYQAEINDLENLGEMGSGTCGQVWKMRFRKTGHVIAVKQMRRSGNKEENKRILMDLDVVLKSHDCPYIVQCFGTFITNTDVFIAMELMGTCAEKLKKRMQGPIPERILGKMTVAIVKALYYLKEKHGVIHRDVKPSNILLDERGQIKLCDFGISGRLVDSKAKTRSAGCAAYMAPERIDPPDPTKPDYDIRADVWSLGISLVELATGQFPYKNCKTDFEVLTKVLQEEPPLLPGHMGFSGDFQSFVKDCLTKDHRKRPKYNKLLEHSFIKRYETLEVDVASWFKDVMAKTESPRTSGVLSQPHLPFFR

[2] = biological target: Myosin light chain kinase, smooth muscle (Homo sapiens) (UniProt Q15746); conditions: at 1 µM
Chain of Myosin light chain kinase, smooth muscle (Homo sapiens) (Q15746 whole entry): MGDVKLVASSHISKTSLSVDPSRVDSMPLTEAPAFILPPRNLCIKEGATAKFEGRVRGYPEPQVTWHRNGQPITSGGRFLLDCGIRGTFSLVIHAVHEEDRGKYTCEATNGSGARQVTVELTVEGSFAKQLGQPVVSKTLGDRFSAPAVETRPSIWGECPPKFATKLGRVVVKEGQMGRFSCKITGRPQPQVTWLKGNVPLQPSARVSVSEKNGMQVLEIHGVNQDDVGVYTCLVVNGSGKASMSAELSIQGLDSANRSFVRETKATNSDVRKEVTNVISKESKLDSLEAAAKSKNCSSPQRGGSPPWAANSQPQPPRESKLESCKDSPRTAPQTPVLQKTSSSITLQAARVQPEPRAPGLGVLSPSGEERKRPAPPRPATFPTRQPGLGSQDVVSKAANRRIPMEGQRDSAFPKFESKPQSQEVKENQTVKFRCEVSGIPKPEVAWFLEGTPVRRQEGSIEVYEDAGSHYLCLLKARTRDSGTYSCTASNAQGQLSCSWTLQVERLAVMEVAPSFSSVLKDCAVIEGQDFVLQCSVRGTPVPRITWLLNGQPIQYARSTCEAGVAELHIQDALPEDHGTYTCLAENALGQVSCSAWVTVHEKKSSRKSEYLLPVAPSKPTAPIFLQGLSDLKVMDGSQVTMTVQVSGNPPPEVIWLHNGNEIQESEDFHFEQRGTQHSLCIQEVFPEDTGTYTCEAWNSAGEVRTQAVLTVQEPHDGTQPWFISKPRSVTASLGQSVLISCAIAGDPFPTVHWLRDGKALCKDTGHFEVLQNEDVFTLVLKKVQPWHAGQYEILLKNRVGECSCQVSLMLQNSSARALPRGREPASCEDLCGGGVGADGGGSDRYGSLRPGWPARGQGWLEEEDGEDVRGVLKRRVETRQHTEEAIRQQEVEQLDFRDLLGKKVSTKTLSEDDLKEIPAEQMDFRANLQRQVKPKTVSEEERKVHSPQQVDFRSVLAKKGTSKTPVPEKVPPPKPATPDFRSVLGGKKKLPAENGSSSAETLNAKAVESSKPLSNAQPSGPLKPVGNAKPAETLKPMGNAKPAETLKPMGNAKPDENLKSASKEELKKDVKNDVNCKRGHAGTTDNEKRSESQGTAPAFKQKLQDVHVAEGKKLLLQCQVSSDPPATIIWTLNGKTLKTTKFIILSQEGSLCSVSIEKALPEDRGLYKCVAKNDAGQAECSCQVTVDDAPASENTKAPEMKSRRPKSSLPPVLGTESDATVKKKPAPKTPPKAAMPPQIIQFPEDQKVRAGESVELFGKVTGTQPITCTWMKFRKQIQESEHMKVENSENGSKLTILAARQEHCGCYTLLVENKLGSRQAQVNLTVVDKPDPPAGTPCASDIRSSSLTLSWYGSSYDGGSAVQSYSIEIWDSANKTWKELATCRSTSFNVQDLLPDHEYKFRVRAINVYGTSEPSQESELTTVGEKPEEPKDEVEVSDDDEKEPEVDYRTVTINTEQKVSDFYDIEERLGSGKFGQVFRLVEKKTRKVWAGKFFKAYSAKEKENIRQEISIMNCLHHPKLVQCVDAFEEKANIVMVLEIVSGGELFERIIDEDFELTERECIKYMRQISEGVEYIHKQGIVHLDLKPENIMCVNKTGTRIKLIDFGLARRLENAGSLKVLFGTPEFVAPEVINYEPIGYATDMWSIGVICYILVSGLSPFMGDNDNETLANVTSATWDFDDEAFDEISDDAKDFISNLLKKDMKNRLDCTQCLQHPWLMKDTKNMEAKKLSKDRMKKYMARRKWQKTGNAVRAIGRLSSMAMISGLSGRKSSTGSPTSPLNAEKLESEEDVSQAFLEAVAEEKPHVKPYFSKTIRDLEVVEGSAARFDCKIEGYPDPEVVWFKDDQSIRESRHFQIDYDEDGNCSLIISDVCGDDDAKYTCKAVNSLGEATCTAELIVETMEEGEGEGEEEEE

[3] = biological target: Myosin light chain kinase, smooth muscle (Homo sapiens) (UniProt Q15746); conditions: at 10 µM
[4] = biological target: Mitogen-activated protein kinase kinase kinase 9 (Homo sapiens) (UniProt P80192); conditions: at 1 µM
Chain of Mitogen-activated protein kinase kinase kinase 9 (Homo sapiens) (P80192 whole entry, looked up): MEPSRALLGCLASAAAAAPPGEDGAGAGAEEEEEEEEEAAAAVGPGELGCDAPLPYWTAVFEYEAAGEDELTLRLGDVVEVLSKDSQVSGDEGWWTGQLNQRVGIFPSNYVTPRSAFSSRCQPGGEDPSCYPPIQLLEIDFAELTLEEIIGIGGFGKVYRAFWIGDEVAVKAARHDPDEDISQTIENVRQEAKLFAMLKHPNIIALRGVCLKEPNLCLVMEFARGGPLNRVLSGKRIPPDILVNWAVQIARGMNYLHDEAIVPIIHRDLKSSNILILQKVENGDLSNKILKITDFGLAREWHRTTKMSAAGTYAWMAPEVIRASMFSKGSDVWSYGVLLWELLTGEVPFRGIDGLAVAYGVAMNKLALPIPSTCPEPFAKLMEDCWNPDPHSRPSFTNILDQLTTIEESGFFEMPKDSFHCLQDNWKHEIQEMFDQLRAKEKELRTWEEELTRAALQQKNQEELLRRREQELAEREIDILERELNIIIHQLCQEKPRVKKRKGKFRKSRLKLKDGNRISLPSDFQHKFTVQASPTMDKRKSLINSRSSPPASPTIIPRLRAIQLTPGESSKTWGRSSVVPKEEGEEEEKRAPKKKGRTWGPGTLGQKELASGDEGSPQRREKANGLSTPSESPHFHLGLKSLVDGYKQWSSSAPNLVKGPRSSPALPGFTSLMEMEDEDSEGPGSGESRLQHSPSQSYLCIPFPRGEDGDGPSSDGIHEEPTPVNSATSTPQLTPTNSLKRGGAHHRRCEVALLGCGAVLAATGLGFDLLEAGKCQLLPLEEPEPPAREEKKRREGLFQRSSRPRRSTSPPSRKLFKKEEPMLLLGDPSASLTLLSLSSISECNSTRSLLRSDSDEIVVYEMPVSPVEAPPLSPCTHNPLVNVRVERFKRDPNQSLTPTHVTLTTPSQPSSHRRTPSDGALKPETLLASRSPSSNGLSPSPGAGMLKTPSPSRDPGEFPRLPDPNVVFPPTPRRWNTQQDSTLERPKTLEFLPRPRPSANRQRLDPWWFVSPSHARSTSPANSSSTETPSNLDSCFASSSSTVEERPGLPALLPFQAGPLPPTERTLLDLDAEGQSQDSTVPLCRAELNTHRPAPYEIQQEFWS

[5] = biological target: Mitogen-activated protein kinase kinase kinase 9 (Homo sapiens) (UniProt P80192); conditions: at 10 µM
[6] = biological target: Serine/threonine-protein kinase MRCK alpha (Homo sapiens) (UniProt Q5VT25); conditions: at 1 µM
Chain of Serine/threonine-protein kinase MRCK alpha (Homo sapiens) (Q5VT25 whole entry): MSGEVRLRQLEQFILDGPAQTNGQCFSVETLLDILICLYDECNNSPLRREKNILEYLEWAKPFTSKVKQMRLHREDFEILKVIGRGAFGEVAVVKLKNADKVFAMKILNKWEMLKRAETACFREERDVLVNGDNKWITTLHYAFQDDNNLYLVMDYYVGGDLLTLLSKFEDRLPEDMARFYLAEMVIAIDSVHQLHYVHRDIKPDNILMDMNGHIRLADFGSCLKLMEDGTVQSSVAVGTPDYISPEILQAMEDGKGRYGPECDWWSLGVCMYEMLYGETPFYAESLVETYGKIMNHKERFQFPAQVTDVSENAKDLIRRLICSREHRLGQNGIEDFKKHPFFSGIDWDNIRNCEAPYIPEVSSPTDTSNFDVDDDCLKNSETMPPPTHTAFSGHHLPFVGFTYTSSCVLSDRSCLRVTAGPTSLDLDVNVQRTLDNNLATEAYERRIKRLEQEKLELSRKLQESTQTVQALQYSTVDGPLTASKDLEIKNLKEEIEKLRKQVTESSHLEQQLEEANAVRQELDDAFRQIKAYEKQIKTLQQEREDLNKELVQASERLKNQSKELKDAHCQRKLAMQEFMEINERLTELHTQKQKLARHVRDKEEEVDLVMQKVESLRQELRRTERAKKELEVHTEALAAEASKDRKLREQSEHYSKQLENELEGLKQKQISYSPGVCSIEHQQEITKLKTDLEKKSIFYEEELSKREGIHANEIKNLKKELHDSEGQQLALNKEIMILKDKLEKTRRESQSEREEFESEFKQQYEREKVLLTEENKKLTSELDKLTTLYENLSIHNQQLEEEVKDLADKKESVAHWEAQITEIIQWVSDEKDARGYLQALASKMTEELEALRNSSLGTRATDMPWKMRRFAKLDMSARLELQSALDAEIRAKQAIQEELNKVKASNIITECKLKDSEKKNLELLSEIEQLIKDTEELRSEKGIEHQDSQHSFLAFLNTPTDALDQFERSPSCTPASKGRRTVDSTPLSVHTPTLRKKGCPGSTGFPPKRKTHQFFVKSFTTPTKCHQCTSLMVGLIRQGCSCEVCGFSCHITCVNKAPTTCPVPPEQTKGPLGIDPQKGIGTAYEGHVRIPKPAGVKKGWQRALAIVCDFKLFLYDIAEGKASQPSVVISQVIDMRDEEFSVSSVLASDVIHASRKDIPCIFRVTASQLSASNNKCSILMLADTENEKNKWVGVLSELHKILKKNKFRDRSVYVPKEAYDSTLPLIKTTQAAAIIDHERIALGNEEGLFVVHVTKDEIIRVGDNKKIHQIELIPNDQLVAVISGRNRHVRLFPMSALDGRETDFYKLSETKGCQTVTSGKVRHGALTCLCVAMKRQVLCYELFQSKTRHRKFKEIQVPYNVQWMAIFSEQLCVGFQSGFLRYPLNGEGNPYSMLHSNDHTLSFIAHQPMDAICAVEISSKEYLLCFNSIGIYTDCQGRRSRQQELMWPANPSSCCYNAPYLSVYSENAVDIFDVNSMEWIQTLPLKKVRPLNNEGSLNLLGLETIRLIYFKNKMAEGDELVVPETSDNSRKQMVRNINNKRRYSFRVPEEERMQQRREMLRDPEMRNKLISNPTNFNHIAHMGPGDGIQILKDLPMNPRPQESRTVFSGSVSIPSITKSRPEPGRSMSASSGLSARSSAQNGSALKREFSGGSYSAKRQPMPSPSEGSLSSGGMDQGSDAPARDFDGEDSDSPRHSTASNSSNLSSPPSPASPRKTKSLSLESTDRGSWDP

[7] = biological target: Serine/threonine-protein kinase MRCK alpha (Homo sapiens) (UniProt Q5VT25); conditions: at 10 µM
[8] = biological target: T2, Dual specificity mitogen-activated protein kinase kinase 6 (Homo sapiens) (UniProt P52564); conditions: at 10 µM
T2 sequence (whole entry): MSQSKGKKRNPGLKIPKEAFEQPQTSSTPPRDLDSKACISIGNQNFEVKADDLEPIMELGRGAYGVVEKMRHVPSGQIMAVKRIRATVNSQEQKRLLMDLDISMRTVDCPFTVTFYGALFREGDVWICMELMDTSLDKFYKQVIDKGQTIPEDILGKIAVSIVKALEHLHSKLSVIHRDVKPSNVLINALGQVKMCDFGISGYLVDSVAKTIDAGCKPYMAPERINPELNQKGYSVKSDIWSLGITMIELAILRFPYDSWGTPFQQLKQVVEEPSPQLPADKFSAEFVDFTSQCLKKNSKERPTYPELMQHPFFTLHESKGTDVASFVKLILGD

[9] = biological target: T1, Dual specificity mitogen-activated protein kinase kinase 7 (Homo sapiens); conditions: at 10 µM
[10] = biological target: T2, Dual specificity mitogen-activated protein kinase kinase 6 (Homo sapiens); conditions: at 1 µM

| SMILES | residual activity [1] [%] | residual activity [2] [%] | residual activity [3] [%] | residual activity [4] [%] | residual activity [5] [%] | residual activity [6] [%] | residual activity [7] [%] | residual activity [8] [%] | residual activity [9] [%] | residual activity [10] [%] |
| --- | --- | --- | --- | --- | --- | --- | --- | --- | --- | --- |
| CN(C)CCCn1cc(C2=C(c3c[nH]c4ccccc34)C(=O)NC2=O)c2ccccc21 | 79 | 20 | 7 | 58 | 13 | 115 | 76 | – | – | – |
| Cc1ccc(NC2=CC(=O)c3sc(C)nc3C2=O)cc1 | 74 | 101 | 82 | 98 | 90 | 95 | 91 | 104 | 101 | – |
| O=C1Nc2ccccc2/C1=C1/Nc2ccccc2/C1=N\OCCC(O)CO (stereo unspecified) | 54 | 26 | 20 | 2 | 2 | 111 | 107 | 7 | 5 | 51 |
| Cc1ccc(S(=O)(=O)/C=C/C#N)cc1 | 93 | 95 | 85 | 97 | 97 | 86 | 95 | 94 | 77 | 124 |
| Cc1cc2ncc(-c3ccccc3)nc2cc1C | 76 | 77 | 96 | 92 | 102 | – | 81 | 106 | 93 | 86 |
| N#CCCc1ccc2c(c1)-c1[nH]c3ccc([N+](=O)[O-])cc3c1CC(=O)N2 | – | – | – | 7 | 2 | 35 | 19 | – | – | – |
| COc1ccc(OC)c2c(=S)c3ccccc3[nH]c12 | 81 | 132 | 71 | – | 89 | 119 | 93 | 96 | 90 | 112 |
| CC#CC(=O)Nc1cc2c(Nc3ccc(F)c(Cl)c3)ncnc2cn1 | 97 | 73 | 110 | 98 | 100 | 98 | 87 | 140 | 90 | 77 |
| Cc1cncc2cccc(S(=O)(=O)N3CCCN(C(=O)CN)C[C@H]3C)c12 | 82 | 94 | 99 | 86 | 62 | 98 | 99 | – | – | – |
| c1ccc(-c2n[nH]cc2-c2ccnc3ccccc23)nc1 | – | 77 | 97 | 100 | 103 | 102 | 100 | 48 | 87 | 75 |
| CCC(=O)Nc1ccc2ncnc(Nc3cccc(Br)c3)c2c1 | 94 | 68 | 82 | 89 | 78 | 109 | 101 | 108 | 89 | 77 |
| O=C1NC(=O)c2c1c1c3ccccc3[nH]c1c1[nH]c3cc(Br)ccc3c21 | 87 | 27 | 37 | 85 | 31 | 87 | 88 | 87 | 86 | 94 |
| COc1cc2ncc(-c3ccccc3)nc2cc1OC | 90 | 78 | 86 | 94 | 60 | – | 93 | 92 | 90 | 92 |
| Oc1n[nH]c2nnc(-c3c(-c4ccccc4)nn4ccccc34)cc12 | 95 | 84 | 52 | 89 | 48 | 94 | 79 | 89 | 101 | 126 |
| O=C(Nc1cccc(Nc2nccc(Nc3cccc(C(F)(F)F)c3)n2)c1)C1CC1 | 85 | 54 | 66 | 82 | 29 | 117 | 130 | 51 | 87 | 76 |
| COc1ccc(C(=O)Nc2sc3c(c2C(N)=O)CCCC3)cc1OC | 90 | 80 | 66 | 90 | 96 | 92 | 85 | 120 | 73 | 80 |
| CC[n+]1c(/C=C/N(C)c2ccccc2)n(-c2ccccc2)c2ccc(-c3nc4ccccc4s3)cc21 | 108 | 80 | 34 | 105 | 103 | 99 | 122 | 133 | 107 | 80 |
| O=C1c2ccccc2-[n+]2ccc3c([nH]c4ccccc43)c21 | 91 | 95 | 79 | 91 | 83 | 100 | 86 | 92 | 97 | 109 |

| SMILES | residual activity [1] [%] | residual activity [2] [%] | residual activity [3] [%] | residual activity [4] [%] | residual activity [5] [%] | residual activity [6] [%] | residual activity [7] [%] | residual activity [8] [%] | residual activity [9] [%] | residual activity [10] [%] |
| --- | --- | --- | --- | --- | --- | --- | --- | --- | --- | --- |
| Cn1nc2c3c(cccc31)C(=O)c1ccccc1-2 | 84 | 65 | 49 | 74 | 28 | 108 | 99 | 70 | 53 | – |
| O=C1Nc2ccc(Br)cc2/C1=C\c1cc2c([nH]1)CCCC2 | – | 83 | 84 | 63 | 49 | 108 | 110 | 84 | – | 76 |
| COc1cc2ncnc(Nc3ccc(NC(=O)c4ccccc4)cc3)c2cc1OC | 92 | 77 | 96 | 72 | 22 | 105 | – | 97 | 74 | – |
| Oc1c2ccccc2c2c3c(cccc13)N=N2 | 58 | 29 | 3 | 13 | 4 | 115 | 116 | 13 | 6 | 82 |
| CC(C)n1cnc2/c(=N/c3cccc(Cl)c3)nc(NCCO)[nH]c21 | 80 | 90 | 30 | 11 | 1 | 108 | 98 | 49 | 93 | 73 |
| Oc1ccc(Nc2nc(-c3ccc(Cl)cc3)cs2)cc1 | 91 | 118 | 56 | 92 | 36 | 118 | 135 | 52 | 93 | 82 |
| CC(=O)O/N=C1\C(=C2\C(=O)Nc3cc(Br)ccc32)Nc2ccccc21 | 83 | 90 | 71 | 55 | 16 | 93 | 101 | 76 | 105 | 96 |
| Nc1ccc2ncnc(NCCc3ccc(Oc4ccccc4)cc3)c2c1 | 73 | 104 | 64 | – | 80 | 131 | 124 | 82 | 96 | 90 |
| CCN(CC)C(=O)c1ccc(Nc2nc(OCC3CCCCC3)c3nc[nH]c3n2)cc1 | 56 | – | – | 2 | 1 | 99 | 73 | 41 | 16 | 75 |
| Cn1cc(/C=C2\C(=O)Nc3ccc(S(N)(=O)=O)cc32)c2ccccc21 | 89 | 63 | 82 | 6 | 3 | 103 | 89 | 85 | 59 | 69 |
| O=c1c2ccccc2[nH]c(=S)n1CCN1CCC(=C(c2ccc(F)cc2)c2ccc(F)cc2)CC1 | 82 | 73 | 86 | 92 | 101 | 107 | 103 | 93 | 90 | 107 |
| N#CC(C#N)=C(N)/C(C#N)=C/c1ccc(O)cc1 | 94 | 68 | 85 | 99 | 97 | 90 | 76 | 99 | – | 91 |
| C[C@@H](N)[C@H]1CC[C@H](C(=O)Nc2ccncc2)CC1 | 107 | – | – | 105 | 101 | 98 | 84 | 99 | 121 | 101 |
| O=C(Nc1cccc(Nc2cc(Nc3cccc(C(F)(F)F)c3)ncn2)c1)C1CC1 | 104 | 75 | 81 | 79 | 36 | 92 | 115 | 66 | 106 | 76 |
| O=[N+]([O-])c1ccc(-c2nc(-c3ccc(F)cc3)c(-c3ccncc3)[nH]2)cc1 | 101 | 100 | 86 | – | 83 | 126 | 98 | 4 | 98 | 50 |
| Cc1cc(Nc2nc(-c3ccccc3)nc3ccccc23)n[nH]1 | 72 | 55 | 9 | 4 | 1 | 122 | 110 | 71 | 58 | 101 |
| COc1ccc(CNc2nc(N(CCO)CCO)nc3c2ncn3C(C)C)cc1 | 86 | 108 | 68 | 82 | 41 | 108 | 89 | 100 | 95 | 102 |
